This passage reports growth results from PubChem BioAssay (NCI).

The panel holds about 83,000 compounds, 20% with a hit somewhere; the sample as a whole holds those more often.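 Interpretation: 100, growth as untreated; towards 0, rising growth inhibition; 0, no net growth; 0 to -100, cell death. Compounds scoring below 10 were considered active.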 A number with no mark means an inactive call. The source made the active and inactive calls.

What all share (test): NCI-60 one-dose screen, 48 h (100 = growth as untreated, 0 = no growth, -100 = all killed)
The test system of assay [1] is NCI-H23 lung. To be noted: 10 µM unless noted.
Assay [2] has as its system NCI-H226 lung. To be noted: 10 µM unless noted.
The subject of assay [3] is NCI-H322M lung. To be noted: 10 µM unless noted.
For assay [4], the system named is HOP-62 NSCLC. To be noted: 10 µM unless noted.
In assay [5] the test system is NCI-H460 lung. To be noted: 10 µM unless noted.
For assay [6], the system named is HOP-92 NSCLC. To be noted: 10 µM unless noted.
For assay [7], the system named is NCI-H522 lung. To be noted: 10 µM unless noted.
Assay [8] concerns 786-0 renal. Particulars: 10 µM unless noted.
Assay [9] deals with COLO 205 colon. To be noted: 10 µM unless noted.
Assay [10] has as its system DU-145 prostate. To be noted: 10 µM unless noted.
In assay [11] the test system is K-562 leukemia. To be noted: 10 µM unless noted.
Assay [12] deals with MALME-3M melanoma. To be noted: 10 µM unless noted.
For assay [13], the system named is MDA-MB-231 breast. To be noted: 10 µM unless noted.
The test system of assay [14] is RXF 393 renal. To be noted: 10 µM unless noted.
In assay [15] the test system is SF-268 CNS. Particulars: 10 µM unless noted.
Assay [16] has as its system SF-295 CNS. To be noted: 10 µM unless noted.
For assay [17], the system named is SF-539 CNS. Particulars: 10 µM unless noted.
The subject of assay [18] is M14 melanoma. Particulars: 10 µM unless noted.
The subject of assay [19] is UACC-257 melanoma. Particulars: 10 µM.

Take `CCCCCCOc1ccc(C2(Cl)c3ccccc3N(C)c3ccccc32)cc1`: the growth in [1] was 24.5%; in assay [2], 29.5%; in assay [3], 57.1%; in [4] it was 82.4%; in [5], -25.7% (active); in assay [6] it was 83.1%. Moreover, the growth in [7] is 55.4%; in assay [8] it was 47.2%; in assay [9] it was 61.7%; in assay [10], 55.7%; in [11], 48.8%; in assay [12], -21.5% (active). In addition, the growth in assay [13] was 32.7%; in [14] it was 57%; in assay [15], 49.5%; in assay [16] it was 28.9%; in assay [17], 89.3%; in assay [18], 12.9%.

As to `CCN(C(=O)c1cc2ccccc2[nH]1)[C@H]1CCC[C@@H](NCc2ccc(OC)cc2)C1`, the growth in assay [1] was 89.8%; in assay [2] it was 107%; in [3], 76.1%; in assay [4], 86.2%; in [5], 103%; in assay [6], 81%. Moreover, the growth was 95.6% in assay [7]; 97% in assay [8]; 87.6% in assay [9]; 95.6% in [10]; 76.6% in [11]; 92.3% in assay [12]. Further, the growth is 90.4% in [13]; 86% in assay [14]; 89.8% in assay [15]; 99.2% in [16]; 104% in assay [17]; 112% in assay [19]. Besides, in assay [18], the growth is 98.2%.

For `Clc1nc(-c2cccnc2)nc2sc3c(c12)CCCCCC3`, the growth in assay [1] is 99.5%; in assay [2], 98.6%; in assay [3], 102%; in assay [4], 97.5%; in assay [5] it was 107%; in assay [6] it was 86.2%. For the same compound, the growth in assay [7] is 85.7%; in assay [8], 101%; in assay [9], 107%; in [10] it was 109%; in [11] it was 101%; in [12] it was 103%. Besides, the growth is 97.7% in [13]; 116% in [14]; 95.7% in [15]; 92.9% in assay [16]; 96.6% in assay [17]; 93.1% in [19]. Also, the growth in assay [18] is 107%.

Turning to `CCN(Cc1ccc(CN(CC)C(=O)C(Cl)(Cl)Cl)cc1)C(=O)C(Cl)(Cl)Cl`, the growth was 67.6% in [1]; 83.9% in assay [2]; 118% in assay [3]; 98.2% in assay [4]; 86.7% in assay [5]; 33.1% in [6]. The growth in assay [7] is 74%; in assay [8], 72.6%; in [9] it was 95.7%; in assay [10], 97.7%; in [11], 27%; in [12], 68.4%. In addition, the growth in assay [13] is 98.2%; in assay [14], 101%; in [15], 80.5%; in [16], 76.4%; in assay [17], 101%; in assay [18], 89.9%.

For `O=C(Nc1ccc(I)cc1)c1cc([N+](=O)[O-])ccc1O`, the growth in [1] was 8.5% (active); in [2] it was 45.9%; in assay [3], 29.7%; in assay [4] it was 23.8%; in assay [5] it was 33.7%; in assay [6], -6.55% (active). The growth was -1.54% (active) in assay [7]; 39.6% in assay [8]; 37.1% in assay [9]; 51.4% in [10]; 18.7% in assay [11]; -2.87% (active) in [12]. The growth in assay [13] was 16.2%; in assay [14], 7.47% (active); in assay [15], 39.4%; in assay [16], 33.7%; in assay [17] it was 20.4%; in assay [18], 31.3%.

With `OCc1c(-c2ccccc2)nc2sccn12`, the growth is 81.9% in [1]; 106% in assay [2]; 105% in assay [3]; 95.5% in assay [4]; 106% in [5]; -8.39% (active) in [6]. The growth in assay [7] was 105%; in assay [8] it was 101%; in assay [9], 110%; in assay [10], 109%; in assay [11], 123%; in [12] it was 109%. Also, the growth was 109% in [13]; 102% in [15]; 112% in assay [16]; 73.7% in assay [17]; 102% in [18].

Turning to `O=C(/C=C/CN1CCOCC1)Nc1cc2c(Nc3ccc(F)c(Cl)c3F)ncnc2cc1OCCOC(F)F`, the growth is 69.2% in [1]; 70% in assay [2]; 8.76% (active) in assay [3]; 51.2% in assay [4]; 49.4% in assay [5]; -8.94% (active) in assay [6]. In addition, the growth in [7] is 8.53% (active); in assay [8], 38.9%; in assay [9], 71.9%; in assay [10] it was 39.7%; in [11], 52%; in [12], 81.6%. The growth in assay [13] was 33.8%; in [14] it was 36.4%; in assay [15], 48.3%; in assay [16], 71.7%; in assay [17] it was 63.5%; in [18] it was 62.3%.

As to `O=C(c1ccccc1)C(Cl)C(Cl)c1ccccc1` (centres undefined), the growth in assay [1] was 86.7%; in [2], 7.49% (active); in assay [3], 106%; in assay [4], 110%; in assay [5] it was 93.7%; in [6], 75.7%. Besides, the growth was -83.5% (active) in assay [7]; -17.8% (active) in [8]; -40.2% (active) in assay [9]; 45.7% in [10]; -1.74% (active) in assay [11]; 4.33% (active) in assay [12]. Further, the growth in [13] is 25.8%; in assay [14], 17.2%; in assay [15], 82.5%; in assay [16], 104%; in assay [17], 31%; in [18], 46.8%.

For `O=C(CCl)NCCNc1nccc(Nc2ccc(S(=O)(=O)Nc3ccccn3)cc2)n1`, the growth was 22.6% in assay [1]; 48% in assay [2]; 56.5% in [3]; 26% in assay [4]; 2.9% (active) in assay [5]; 31.2% in assay [6]. Moreover, the growth in assay [7] is -63.9% (active); in assay [8], -34.5% (active); in assay [9], 61.1%; in assay [10] it was 14.4%; in [11] it was 17%; in assay [12], 10.2%. Moreover, the growth in assay [13] is 2.46% (active); in assay [14], 36.9%; in [15], 9.86% (active); in assay [16] it was 36.2%; in assay [17] it was -15.2% (active); in [19], 31.5%. Besides, the growth in [18] was 3.17% (active).
